Assay results: PubChem BioAssay (NCATS)
Inconclusive results are not listed. Values without a mark were called inactive. Active and inactive are the calls of the source. Calls follow the shape of the dose curve; as a rule, active = well fitted inhibition curve with a large enough effect; inconclusive = small, poorly fitted or top-dose-only effect, or effect the other way; inactive = flat fitted curve, though single readings scatter.

Experiment: qHTS for Inhibitors of Plasmodium falciparum (CP250) proliferation (AID 504320)
Details: P. falciparum CP250 in erythrocytes, SYBR Green DNA, 72 h; series mostly up to 6.7 µM; activity change, negative = inhibition: at the top concentration
Text: Plasmodium falciparum is a virulent malarial parasite that kills 1-2 million people worldwide each year. Malaria not only inflicts tremendous suffering and morbidity on the human population, but has dramatically influenced the course of civilization with profound sociological and economic implications (Shah, S. 2010). Transmitted by mosquitoes, the sporozoite form of the parasite enters the blood stream to infect hepatocytes, where they become merozoites that infect red blood cells (erythrocytes). Within erythrocytes, merozoites begin a […] cycle of growth and division, after which the parasite is released to infect new red blood cells. Gametocytes, which form within erythrocytes as well, circulate in the bloodstream and are ingested by the mosquito, thereby completing the life cycle (see CDC website). To profile malarial lines for differential chemical responses and to identify inhibitors of malarial growth, an assay that measures P. falciparum growth and replication within erythrocytes was employed. This assay uses a DNA binding fluorescent dye (SYBR Green) to detect parasite DNA following cell lysis. Because mature erythrocytes lack DNA, only Plasmodium-derived DNA is detected. The P. falciparum line cp250, derived from a malarial isolate from Cambodia, (Mu, J., et al. 2010) was added to the panel of lines, Dd2, HB3, 7G8 and GB4 in this study. Laboratory of Assay Development and Screening Technology [ADST] and NIH Chemical Genomics Center [NCGC] Boston University, Chemistry Department, Center for Chemical Methodology and Library Development [CMLD-BU] NIH National Institute of Allergy and Infectious Diseases [NIAID]
ADST Assay Protocol Summary: The 1536-well SYBR Green viability assay was based on the method of Bennett et al (2004) and described previously in 1536-well format (Yuan J., et al. 2009). For screening 3 ul culture medium was dispensed into 1536 well black clear bottom plates (Aurora Biotechnologies) using a Multidrop Combi (Thermo Fisher Scientific Inc.), 23 nL compounds in DMSO were added by a pin transfer (Cleveland, P.H. and Koutz, P.J, 2005) using a pin tool-based delivery system (Kalypsys), and 5 ul of erythrocytes infected with P. falciparum one of five lines (cp250, Dd2, HB3, 7G8 or GB4, 0.3% parasitemia, 2.5% hematocrit final concentration) were added. The plates were incubated at 37C in a humidified incubator in 5% CO2 for 72 h, and 2 ul lysis buffer (20 mM Tris HCl, 10 mM EDTA, 0.16% saponin, 1.6% triton X, 10X SYBR Green I (supplied as 10,000X final concentration by Invitrogen) was added to each well. The plates were mixed for 25 sec with gentle shaking and incubated overnight at room temperature in the dark. The following morning, fluorescence intensity at 485(14) nm excitation and 535(25) nm emission wavelengths was measured on an EnVision (Perkin Elmer) plate reader. Plate reads were normalized relative to the control inhibitor (0.29 uM artemisinin) and vehicle (DMSO) wells present on each plate and then corrected by an algorithm using vehicle-only control plates at the beginning and end of the compound plate stack. References Shah, S. (2010). The Fever: how malaria has ruled humankind for 500,000 years. New York, Sarah Crichton Books. CDC web site, http://www.cdc.gov/malaria/about/biology/index.html Mu, J., Myers, R.A., Jiang, H., Liu, S., Ricklefs, S., Waisberg, M., Chotivanich, K., Wilairatana, P., Krudsood, S., White, N.J., et Plasmodium falciparum genome-wide scans for positive selection, recombination hot spots and resistance to antimalarial drugs Nature Genetics 2010, 42, pp 268-271 Bennett TN, Paguio, M., Gligorijevic, B., Seudieu, C., Kosar, A. D., Davidson, E., and Roepe, P. D. Novel, rapid, and inexpensive cell-based quantification of antimalarial drug efficacy Antimicrobial Agents Chemother. 2004, 48(5): pp 1807-10 Yuan J, Johnson RL, Huang RL, Wichterman J, Jiang HY, Hayton K, Fidock DA, Wellems TE, Inglese J, Austin CP, Su XZ. […]

| Structure (SMILES) | activity change, negative = inhibition | outcome |
| --- | --- | --- |
| CCOC(=O)[C@@]12[C@@H]3[C@@H](CCN3C(=O)N[C@H]1c1ccccc1)C2(C)C | -0.558% |  |
| CO[C@@H]1c2ccccc2[C@H]2C(C(=O)O)c3c(n(C)c4ccccc34)[C@H]2[C@H]1C (stereo partly specified) | 2.34% |  |
| COC(=O)C1=C[C@H]([C@@H](C)[C@H](OC)c2ccccc2Br)[C@H]2[C@H]1c1ccccc1N2C |  | inactive |
| CCOC(=O)[C@]12C[C@]3(C)CCCN(C(=O)N[C@@H]1c1ccccc1)[C@@H]32 | 5.3% |  |
| COC(=O)C1=C2CCO[C@H]2[C@@H]2[C@@H](C)[C@H](OC)c3ccccc3[C@@H]12 | -1.88% |  |
| COC(=O)[C@@H]1[C@@H](c2ccccc2)[C@H]2C(=O)c3c(OC)cc(OC)cc3O[C@@]12c1ccc(OC)cc1 | -7.77% |  |
| COC(=O)[C@@]1(C=C2c3ccccc3[C@@H](OC)[C@@H]2C)[C@@H]2Oc3ccccc3[C@@H]21 | -0.883% |  |
| COC(=O)C1=NN=C(C(=O)OC)[C@@]2(C)c3ccccc3NC12 (stereo partly specified) | 0.774% |  |
| CC(=O)[C@]12[C@H](c3ccccc3)[C@@H]3CCN(C(=O)N[C@H]1c1ccccc1)[C@@]32C | -11.2% |  |
| COC(=O)[C@@]1(C=C[C@@H](C)[C@H](OC)c2ccccc2Br)[C@@H]2Oc3ccccc3[C@@H]21 | -1.09% |  |
| COC(=O)[C@@]12Cc3ccccc3[C@H]1C[C@H](C)[C@@H](C)N2C(=O)C(F)(F)F | -1.17% |  |
| C=C1[C@@H]2CCN3C(=O)N[C@@H](c4ccccc4)[C@@]1(C(=O)OCC)C23 (stereo partly specified) | -0.457% |  |
| COC(=O)C1c2c(n(C)c3ccccc23)[C@H]2[C@@H](C)[C@H](OC)c3ccccc3[C@@H]12 (stereo partly specified) | -15.2% |  |
| COC(=O)C12CC3=CCC4C(=O)N(c5ccccc5)C(=O)C4C3Cc3ccccc3[C@H]1CNC2=O (stereo partly specified) | 0.562% |  |
| CCOC(=O)[C@]12C[C@@H]3OCCN(C(=O)N[C@@H]1c1ccccc1)[C@@H]32 | 3.11% |  |
| CCOC(=O)[C@]12C[C@]3(OC)CCN(C(=O)N[C@@H]1c1ccccc1)[C@@H]32 | 0.215% |  |

| Structure (SMILES) | activity change, negative = inhibition | outcome |
| --- | --- | --- |
| CCOC(=O)[C@]12C[C@@H]3CCN(C(=O)N(C(C)=O)[C@@H]1c1ccccc1)[C@@H]32 | 4.15% |  |
| CCOC(=O)[C@]12C[C@]3(C)CCN(C(=O)N[C@@H]1c1ccccc1)[C@@H]32 | -2.28% |  |
| CCOC(=O)[C@@]12C3[C@@H](CCN3C(=O)N[C@@H]1c1ccccc1)[C@@H]2C (stereo partly specified) | 0.905% |  |
| COC(=O)C1(C)C2CC(C)C(c3ccccc32)N1C(=O)C(F)(F)F (stereo unspecified) | -2.25% |  |
| CC(=O)[C@@]12C3[C@@H](CCN3C(=O)N[C@H]1c1ccccc1)[C@H]2c1ccccc1 (stereo partly specified) | 1.86% |  |
| COC(=O)C1=C2CCO[C@@H]2[C@H]2[C@@H](C)[C@H](OC)c3ccccc3[C@H]12 | 1.01% |  |
| COC(=O)C1=C2CCCO[C@H]2[C@@H]2[C@@H](C)[C@H](OC)c3ccccc3[C@@H]12 | -0.148% |  |
| C=C(C)C(=O)CP(=O)(OCC)OCC | 8.51% |  |
| COC(=O)[C@@]1(C=C2c3ccc(F)cc3[C@@H](OC)[C@@H]2C)[C@@H]2Oc3ccccc3[C@@H]21 | -4.05% |  |
| CC(=O)[C@]12C[C@@H]3CCCN(C(=O)N[C@@H]1c1ccccc1)[C@@H]32 | 1.31% |  |
| COC(=O)[C@]12C[C@@H]3CCN(C(=O)N[C@@H]1c1ccccc1)[C@@]32C | -10.2% |  |
| CC(=O)[C@]12C[C@]3(C)CCCN(C(=O)N[C@@H]1c1ccccc1)C32 (stereo partly specified) | -1.75% |  |
| CCC[C@]12CCN3C(=O)N[C@@H](c4ccccc4)[C@](C(=O)OCC)(C1)[C@H]32 | 3.2% |  |
| CC(=O)[C@]12C[C@@H]3CCN(C(=O)N[C@@H]1c1ccccc1)[C@@]32C | 4.05% |  |
| COC(=O)C1C2CC(C)C(c3ccccc32)N1C(=O)C(F)(F)F (stereo unspecified) |  | inactive |
